Source: PubChem
TRPV1 potentiator: human TRPV1 potentiation. Q8NER1. TRPV1-expressing cells, Fluo-8 calcium influx, capsaicin EC20 potentiation. potentiation, % at 8.33 µM. 0.02% of 320,000 active. AID 540277; in the data active = potentiation above about 80%; inconclusive = between about 30% and that limit; note: 0% is about no effect
Target sequence (Q8NER1 whole entry, looked up): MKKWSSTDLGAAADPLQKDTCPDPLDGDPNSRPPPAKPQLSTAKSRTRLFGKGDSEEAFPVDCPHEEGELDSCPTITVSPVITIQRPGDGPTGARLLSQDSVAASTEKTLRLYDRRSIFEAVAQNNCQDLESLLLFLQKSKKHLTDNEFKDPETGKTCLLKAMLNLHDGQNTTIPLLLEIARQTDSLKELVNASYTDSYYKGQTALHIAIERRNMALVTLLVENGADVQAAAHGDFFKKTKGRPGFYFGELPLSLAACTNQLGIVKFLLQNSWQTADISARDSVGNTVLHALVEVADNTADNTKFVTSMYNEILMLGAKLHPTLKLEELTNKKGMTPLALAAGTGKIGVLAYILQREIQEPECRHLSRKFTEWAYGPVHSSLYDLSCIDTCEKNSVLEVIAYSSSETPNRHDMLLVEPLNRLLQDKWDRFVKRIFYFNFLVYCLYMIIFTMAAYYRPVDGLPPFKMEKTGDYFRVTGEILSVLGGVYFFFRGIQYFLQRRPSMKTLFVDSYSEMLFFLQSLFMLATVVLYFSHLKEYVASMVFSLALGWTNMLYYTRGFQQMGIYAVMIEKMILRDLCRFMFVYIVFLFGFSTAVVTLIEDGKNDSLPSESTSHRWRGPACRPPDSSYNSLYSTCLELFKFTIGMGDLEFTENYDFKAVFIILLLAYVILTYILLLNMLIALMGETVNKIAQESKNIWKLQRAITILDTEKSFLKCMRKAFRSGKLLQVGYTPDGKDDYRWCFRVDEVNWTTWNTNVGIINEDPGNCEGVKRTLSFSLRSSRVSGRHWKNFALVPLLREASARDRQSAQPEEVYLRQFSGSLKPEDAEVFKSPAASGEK
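TRPV1-expressing cells were cultured overnight at 35.5C and loaded with Fluo-8 calcium dye for 40 to 90 min at room temperature. After a 10 s baseline, compound was added and calcium influx was read kinetically for 3 min (ex 480/em 520 nm).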
TRPV1 agonist: activates the human vanilloid receptor TRPV1; TRPV1-expressing cells, Fluo-8 calcium influx, agonist mode; activation, % at 8.33 µM; AID 540275; 0.19% of 320,000 active; in the data active = activation above about 80%; inconclusive = between about 30% and that limit; note: 0% is about no effect
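Cells expressing TRPV1 were dye-loaded with Fluo-8 and read kinetically: 10 s baseline, 3 min after compound (agonist portion), then 2 min after EC20 capsaicin (allosteric enhancer portion). Calcium-bound dye fluorescence at 480/520 nm.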
FUS suppressor: rescues growth of FUS-expressing yeast; S. cerevisiae FUS-expressing, growth rescue, OD600, 24 h; Potency, µM (highest dose often 76.6 µM), usual class: activators; 0.24% of 390,000 active; AID 1347120;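 note: potency is the fitted concentration of half-maximal effect; plate controls were DMSO vehicle for no effect and reference control for full effect; nearly all actives have a fitted effect of over 55% in size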
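Quantitative HTS measuring growth restoration of FUS-toxic yeast. Galactose-induced cells (OD 0.005) were exposed 24hr at 30C to compounds at several concentrations, then absorbance at 600 nm was recorded.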
Giardia killer: Giardia lamblia killing | Giardia lamblia trophozoite viability | activity change, % at 7.66 µM, hits read low | 0.15% of 340,000 active | AID 540267; in the data active = activity change below about -80%; inconclusive = between about -30% and that limit;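 note: parasites exposed to compound for two days anaerobically before the ATP read; % is set by controls: 0 for no effect and ±100 for the full control effect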
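Luminescent ATP signal served as the viability read-out, measured 15-30 min after adding ATP detection reagent to trophozoites that had been incubated with compounds for 48 hrs at 37 deg C anaerobically at 100 cells/well.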
ELG1 repair inh: ELG1-dependent DNA repair inhibition; HEK293T ELG1-luciferase reporter, luminescence, 16 h; DNA damage induced by 5-fluorouridine; 2.3% of 330,000 active; Potency, µM (titrated, usually from 46.1 µM), inactives show at the highest dose activity change, negative = inhibition, most hits filed as inhibitors; note: potency is the fitted concentration of half-maximal effect; % is set by controls: 0 for no effect and ±100 for the full control effect; nearly all actives have a fitted effect of over 55% in size
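Reporter activity after DNA damage by 5-fluorouridine is monitored. Compound-treated cells incubate 16 hr at 37 °C, then ONE-Glo is added for 30 min before luminescence reading.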
* hit, by the source's call. Most compounds without a hit are left out; they make up all but 2.3% or so of the library. Unless noted, calls come from the whole dose curve; as a rule, active = well fitted curve in the direction sought with a large enough effect; inconclusive = small, poorly fitted or top-dose-only effect, or another doubt; inactive = no such curve, though single readings can be large; an effect the other way counts as inactive or inconclusive.

For COC(=O)CNC(c1ccccc1)c1cc(C)ccc1NC(=O)c1cccc(Cl)c1 (configuration not stated) the results were TRPV1 potentiator -7.3, TRPV1 agonist 19.3, Giardia killer 7.8 and ELG1 repair inh 18.4µM*.
`COc1ccc(NC(=O)COc2ccccc2C#N)c(S(=O)(=O)N2CCCCC2)c1` gave TRPV1 potentiator 29.0, TRPV1 agonist 2.2, FUS suppressor inactive, Giardia killer -9.1 and ELG1 repair inh 20.6µM*.
COc1ccc(-n2c(-c3ccccc3)c[n+]3c2CCC3)cc1 was read as TRPV1 potentiator 0.3, TRPV1 agonist 0.8, FUS suppressor inactive, Giardia killer -1.5 and ELG1 repair inh inconclusive.
COCCCNC(=O)C1CCN(c2cc(C)nc3c(-c4ccc(OC)c(OC)c4)c(C)nn23)CC1 was read as FUS suppressor inactive.
`COc1ccc(S(=O)(=O)N2CCCCC2c2cc(C(=O)NCc3ccccc3)no2)cc1` (configuration not stated) gave FUS suppressor inactive.
Screening COc1ccc(N2C(=O)/C(=C\c3ccco3)N=C2SCC(=O)N(C(C)C)C(C)C)cc1Cl returned TRPV1 potentiator -2.8, TRPV1 agonist 5.1, Giardia killer 9.7 and ELG1 repair inh 13µM*.
For CCOC(=O)c1ccc(NC(=O)c2cn(-c3ccccc3)nc2-c2ccc(OC)c(OC)c2)cc1 the results were FUS suppressor 25.1µM*.
Screening Cc1occc1-c1nnc(SCC(=O)N2CCN(c3ccccc3)CC2)n1C returned TRPV1 potentiator 23.4, TRPV1 agonist -3.2, FUS suppressor inactive, Giardia killer 23.3 and ELG1 repair inh inconclusive.
Cc1ccc(Cl)cc1NC(=O)CSc1nc2ccccc2c2nc(-c3ccccc3)nn12 was read as FUS suppressor inactive.
Screening CC(=O)c1c(C)[nH]c(C(=O)COC(=O)c2c(-c3ccccc3)noc2C)c1C returned Giardia killer 12.1 and ELG1 repair inh 20.6µM*.
CC(=O)c1ccc(NC(=O)CSc2ccc(-c3sc(C)nc3C)nn2)cc1 was read as TRPV1 potentiator 6.0, TRPV1 agonist -2.8, FUS suppressor inactive, Giardia killer 5.9 and ELG1 repair inh 18.3µM*.
Screening CN1CCN(c2ccc(NC(=O)c3ccc(-c4ccc(Br)cc4)o3)cc2)CC1 returned TRPV1 potentiator -2.2, TRPV1 agonist 13.1, FUS suppressor inactive, Giardia killer 5.7 and ELG1 repair inh inconclusive.
`O=C(/C=C/c1ccco1)OCC(=O)c1ccc(OC(F)F)cc1` gave TRPV1 potentiator -4.1, TRPV1 agonist 18.1, FUS suppressor inactive, Giardia killer 0.0 and ELG1 repair inh inconclusive.
`COc1ccc(CNC(=O)c2cn(Cc3ccccc3OC)c(=O)s2)cc1` gave FUS suppressor inactive.
Screening CC1(C(=O)N/N=C/c2ccc([N+](=O)[O-])o2)CC1(Br)Br (configuration not stated) returned TRPV1 potentiator -4.7, TRPV1 agonist 3.3, Giardia killer -90.2* and ELG1 repair inh -0.2%.
Screening COc1cccc(C2=NOC(C(=O)Nc3cccnc3Cl)C2)c1OC (configuration not stated) returned TRPV1 potentiator inconclusive, TRPV1 agonist -0.4, FUS suppressor inactive, Giardia killer -0.6 and ELG1 repair inh inconclusive.
For O=[N+]([O-])c1cc2cccnc2c2ncccc12 the results were TRPV1 potentiator 17.3, TRPV1 agonist -0.4, FUS suppressor inactive, Giardia killer -87.7* and ELG1 repair inh 7.3µM*.
For Cc1ccc(CN=c2c([N+](=O)[O-])nn(-c3ccc4c(c3)OCCO4)n2O)cc1 the results were TRPV1 potentiator 8.6, TRPV1 agonist -1.9, Giardia killer -86.9* and ELG1 repair inh inconclusive.
For COC(=O)c1ccc(C2Nc3ccc(/C(C)=N/NC(=O)C(OC)c4ccccc4)cc3C3C=CCC32)cc1 (configuration not stated) the results were TRPV1 potentiator 21.1, TRPV1 agonist 0.6, FUS suppressor 4.47µM*, Giardia killer 0.3 and ELG1 repair inh -12.3%.
For Cc1ccccc1NC(=O)CSc1nc(-c2ccccc2)cn1-c1ccccc1F the results were FUS suppressor inactive.
Screening Cc1cc(C)nc(N2CCCC(C(=O)Nc3ccc4c(c3)OCO4)C2)n1 (configuration not stated) returned TRPV1 potentiator 6.8, TRPV1 agonist 82.7*, FUS suppressor inactive, Giardia killer 8.1 and ELG1 repair inh 2.1%.
`OC1CCCN(c2c3c(nc4cc(-c5cccc(F)c5)nn24)CCCC3)C1` (configuration not stated) gave TRPV1 potentiator -2.3, TRPV1 agonist -2.0, FUS suppressor inactive, Giardia killer 0.2 and ELG1 repair inh inconclusive.
For Cc1ccc(Cl)cc1N1CCN(C(=O)COc2ccc(S(=O)(=O)NC(C)C)cc2)CC1 the results were TRPV1 potentiator -3.8, TRPV1 agonist -2.0, FUS suppressor inactive, Giardia killer -15.9 and ELG1 repair inh 7.31µM*.
Screening COc1ccc(OC)c(-c2cc(C(=O)Nc3c(C)nn(Cc4ccccc4C)c3C)no2)c1 returned TRPV1 potentiator 8.3, TRPV1 agonist -3.4, FUS suppressor inactive, Giardia killer -6.2 and ELG1 repair inh 25.9µM*.
`COc1ccc(CN(C(=O)c2oc3cc(C)ccc3c2C)C2CCS(=O)(=O)C2)cc1OC` (configuration not stated) gave TRPV1 potentiator 19.0, TRPV1 agonist 12.8, FUS suppressor inconclusive, Giardia killer 9.8 and ELG1 repair inh 13µM*.
`Cc1cccc(OC(C)C(=O)N2CCC(c3nc4ccccc4o3)CC2)c1C` (configuration not stated) gave FUS suppressor inactive.
For CCN(CC)S(=O)(=O)c1ccc2[nH]cc(C(=O)NCCC3=CCCCC3)c(=O)c2c1 the results were TRPV1 potentiator 14.4, TRPV1 agonist -6.4, FUS suppressor inactive, Giardia killer 3.5 and ELG1 repair inh 13µM*.
Screening Cc1cccc(-c2cc(C(=O)N3CCCc4ccccc43)c3ccccc3n2)c1 returned TRPV1 potentiator -0.5, TRPV1 agonist 7.3, Giardia killer 2.9 and ELG1 repair inh 7.31µM*.
Screening COc1ccccc1-c1noc(-c2ccc(NC(C)C)c([N+](=O)[O-])c2)n1 returned FUS suppressor inactive.
For O=C(NCc1ccccc1)c1cccc(N2CCCS2(=O)=O)c1 the results were FUS suppressor inactive.
`CN1CCN(c2ccc(NC(=O)c3cc4ccccc4o3)cc2)CC1` gave TRPV1 potentiator -14.9, TRPV1 agonist 13.6, FUS suppressor inactive, Giardia killer -8.4 and ELG1 repair inh inconclusive.
For COc1ccc(N2CCN(C(=O)CCc3ccc(S(=O)(=O)NCC(C)C)cc3)CC2)cc1 the results were TRPV1 potentiator -0.4, TRPV1 agonist -0.7, FUS suppressor inactive, Giardia killer 0.3 and ELG1 repair inh inconclusive.
